# Test results reported in PubChem BioAssay (EPA / NIEHS).
# Activity calls are given as the source filed them. Rule for the calls: active = hit-call score of the fitted dose curve at least 0.9, where 1 is the maximum; inactive = score below 0.9.
# Tests used:
# [1] = APR_HepG2_CellLoss_72hr: Apredica 72-hour HepG2 Assay for Cell Loss (AID 2282915); details: high-content imaging
# Outline: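 HepG2 cells exposed 72 h to compound at 0.39–200 uM (10 concentrations, duplicate) in 0.5% DMSO. Fixed with 3.7% formaldehyde and Hoechst 33342-stained. Imaged at 20x; nuclear count gives cell number, fitted bidirectionally versus DMSO.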
# [2] = APR_HepG2_P-H2AX_72hr: Apredica 72-hour HepG2 Assay for H2AX Phosphorylation (AID 2282916); details: imaging, actives raise or lower the signal;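 note: phospho-histone H2A.x immunostain intensity per cell marking DNA damage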
# Outline: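 Phospho-histone H2A.x immunofluorescence, multiplexed with Hoechst and c-Jun, quantified by high-content imaging. Compounds applied to HepG2 for 72 h across ten concentrations (0.39–200 uM, 0.5% DMSO), in duplicate; DMSO baseline.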
# [3] = APR_HepG2_MitoMembPot_72hr: Apredica 72-hour HepG2 Assay for Mitochondrial Membrane Potential (AID 2282917); details: imaging, actives raise or lower the signal
# Outline: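 HepG2 cells dosed 72 hr with compound at 0.39–200 uM in duplicate, 0.5% v/v DMSO final. Mitochondria stained with 250 nM MitoTracker Red CMXRos for 30 min before formaldehyde fixation, imaged by high-content fluorescence; bidirectional fit versus DMSO.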
# [4] = APR_HepG2_MitoticArrest_72hr: Apredica 72-hour HepG2 Assay for Mitotic Arrest (AID 2282918); details: high-content imaging, actives raise or lower the signal
# Outline: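 HepG2 cells treated 72 h at 0.39–200 uM, 0.5% DMSO final; formaldehyde-fixed, stained with Hoechst 33342 and phospho-histone H3 antibody, imaged by high-content fluorescence; bidirectional fit versus DMSO.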
# [5] = APR_HepG2_MicrotubuleCSK_72hr: Apredica 72-hour HepG2 Assay for Microtubule CSK Stabilty (AID 2282919); details: HepG2 microtubule cytoskeleton, high-content imaging, actives raise or lower the signal
# Outline: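 HepG2, 72 hr cmpd exposure, 0.39–200 uM (10 pts, duplicate), 0.5% DMSO. 3.7% formaldehyde fix, 0.5% Triton perm, anti-alpha-tubulin/Cy5 plus Hoechst. HCS fluorescence intensity; bidirectional fit vs DMSO baseline; taxol as positive control.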
# [6] = APR_HepG2_P-H2AX_24hr: Apredica 24-hour HepG2 Assay for H2AX Phosphorylation (AID 2282920); details: high-content imaging, actives raise or lower the signal
# Outline: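 HepG2 cells dosed 24 h at 0.39–200 uM (10 points, duplicate, 0.5% DMSO final). Formaldehyde-fixed and permeabilized, then immunostained for phospho-H2A.x with Hoechst. Fluorescence quantified by high-content imaging, fitted bidirectionally versus DMSO.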
# [7] = APR_HepG2_StressKinase_72hr: Apredica 72-hour HepG2 Assay for Stress Kinase (AID 2282921); details: HepG2 stress kinase (phospho-c-Jun) imaging, actives raise or lower the signal
# Outline: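 Stress kinase signal is phospho-c-Jun immunofluorescence (1:500 primary, Cy3 secondary) in fixed, permeabilized human HepG2 cells imaged at 20x. Exposure lasted 72 hr over ten concentrations from 0.39 to 200 uM, 0.5% DMSO, in duplicate. Bidirectional fit versus DMSO.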
# [8] = APR_HepG2_StressKinase_24hr: Apredica 24-hour HepG2 Assay for Stress Kinase (AID 2282922); details: HepG2 stress kinase (phospho-c-Jun) imaging, actives raise or lower the signal
# Outline: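 Read-out: phospho-c-Jun immunofluorescence (Cy3 secondary) quantified by high-content imaging at 20x, nuclei defined by Hoechst 33342. Human HepG2 liver cells dosed 24 hr, 0.39–200 uM, DMSO 0.5% v/v; gain or loss of signal fitted relative to DMSO.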
# [9] = APR_HepG2_p53Act_72hr: Apredica 72-hour HepG2 Assay for p53 Activation (AID 2282923); details: high-content imaging, actives raise or lower the signal;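 note: average cellular p53 protein immunofluorescence intensity in HepG2 cells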
# Outline: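 After 72 h with compound (ten points, 0.39 to 200 uM, final DMSO 0.5% v/v), fixed HepG2 cells were labelled with sheep anti-p53 and Hoechst 33342 and imaged; gain or loss versus DMSO scored.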
# [10] = ATG_CRE_CIS: Attagene CIS-FACTORIAL HepG2 Assay for human cAMP Responsive Element (CRE) binding protein 3 (AID 2282926); details: HepG2 CRE cis-reporter, Attagene multiplexed mRNA; actives raise or lower the signal
# Outline: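 Induced reporter mRNA from a CRE cis element, measured in HepG2 among many multiplexed units at 24 h. Detection used RT-PCR plus capillary electrophoresis of fluorescent fragments; DMSO served as negative control.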
# [11] = molecular target: CCAAT/enhancer-binding protein beta (Homo sapiens) (UniProt P17676); test: ATG_C_EBP_CIS: Attagene CIS-FACTORIAL HepG2 Assay for human CCAAT/Enhancer Binding Protein (C/EBP) beta (AID 2282927); details: HepG2 Attagene cis-factorial transcription factor reporter; actives raise or lower the signal
# Chain of CCAAT/enhancer-binding protein beta (Homo sapiens) (P17676 whole entry, looked up): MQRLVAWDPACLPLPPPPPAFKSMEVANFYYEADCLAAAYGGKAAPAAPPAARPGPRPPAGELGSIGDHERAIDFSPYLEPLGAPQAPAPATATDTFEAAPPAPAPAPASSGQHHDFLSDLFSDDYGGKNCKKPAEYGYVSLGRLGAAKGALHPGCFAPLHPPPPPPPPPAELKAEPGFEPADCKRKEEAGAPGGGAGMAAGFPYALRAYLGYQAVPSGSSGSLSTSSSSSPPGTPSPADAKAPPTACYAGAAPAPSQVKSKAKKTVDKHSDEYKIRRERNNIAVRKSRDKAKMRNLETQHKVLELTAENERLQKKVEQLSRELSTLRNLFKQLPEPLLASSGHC
# Outline: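 HepG2, transient MRTU transfection, 24 h treatment. RT-PCR plus CE fluorescence; DMSO negative control, bidirectional fit.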
# [12] = ATG_CMV_CIS: Attagene CIS-FACTORIAL HepG2 Assay for human CMV (Internal Marker) (AID 2282928); details: HepG2 CMV promoter reporter, transcription factor profiling; actives raise or lower the signal;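 note: endpoint acts as a background internal control marker rather than a target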
# Outline: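 Readout: fluorescent reporter cDNA fragments separated by capillary electrophoresis after RT-PCR and HpaI cut. Cells: HepG2 carrying transfected cis-promoter reporter constructs, dosed 24 h. Endpoint serves as background internal-marker control, fit bidirectionally versus DMSO.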
# [13] = ATG_DR4_LXR_CIS: Attagene CIS-FACTORIAL HepG2 Assay for human Liver X Receptor (LXR), DR4 submotif (AID 2282929); details: HepG2 Attagene DR4 cis-reporter, mRNA transcription; actives raise or lower the signal
# Outline: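 Cells were transfected with multiple reporter transcription units, exposed to chemicals for 24 hours, then lysed for RNA. Reporter mRNA induction was measured by RT-PCR with capillary electrophoresis detection and fitted in both directions relative to DMSO.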
# [14] = molecular target: Aryl hydrocarbon receptor (Homo sapiens) (UniProt P35869); test: ATG_Ahr_CIS: Attagene CIS-FACTORIAL HepG2 Assay for human Aryl Hydrocarbon Receptor (Ahr) (AID 2282930); details: HepG2 AhR cis-factorial reporter transcription; actives raise or lower the signal
# Chain of Aryl hydrocarbon receptor (Homo sapiens) (P35869 whole entry, looked up): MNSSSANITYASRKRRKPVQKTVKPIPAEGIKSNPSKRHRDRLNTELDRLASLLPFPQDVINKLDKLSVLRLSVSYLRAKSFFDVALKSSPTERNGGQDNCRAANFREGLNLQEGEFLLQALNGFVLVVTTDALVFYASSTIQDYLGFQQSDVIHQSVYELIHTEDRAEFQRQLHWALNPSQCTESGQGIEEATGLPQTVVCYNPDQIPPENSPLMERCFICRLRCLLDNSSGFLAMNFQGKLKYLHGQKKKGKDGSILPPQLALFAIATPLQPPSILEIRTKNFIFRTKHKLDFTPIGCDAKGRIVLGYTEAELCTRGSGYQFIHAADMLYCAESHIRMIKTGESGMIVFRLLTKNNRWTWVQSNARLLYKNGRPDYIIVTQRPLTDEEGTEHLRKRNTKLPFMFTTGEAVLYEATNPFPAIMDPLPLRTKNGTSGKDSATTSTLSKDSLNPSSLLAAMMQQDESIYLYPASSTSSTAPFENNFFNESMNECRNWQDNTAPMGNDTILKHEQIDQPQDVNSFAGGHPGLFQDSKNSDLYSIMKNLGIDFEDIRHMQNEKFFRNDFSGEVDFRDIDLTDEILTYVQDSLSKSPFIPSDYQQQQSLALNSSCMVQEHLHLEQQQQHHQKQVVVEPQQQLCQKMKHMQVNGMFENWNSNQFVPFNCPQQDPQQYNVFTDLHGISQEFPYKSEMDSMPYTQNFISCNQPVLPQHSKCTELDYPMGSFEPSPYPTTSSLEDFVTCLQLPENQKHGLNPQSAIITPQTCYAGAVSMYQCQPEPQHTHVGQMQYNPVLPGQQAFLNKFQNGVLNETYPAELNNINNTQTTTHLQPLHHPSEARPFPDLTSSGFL
# Outline: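 Endogenous factor activity is tracked through cis-promoter reporter units transfected into HepG2 cells. Transcript levels at 24 h are read by fluorescent RT-PCR and capillary electrophoresis, with activity in either direction scored relative to DMSO.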
# [15] = ATG_AP_1_CIS: Attagene CIS-FACTORIAL HepG2 Assay for human Activator Protein 1 (AP-1) (AID 2282931); details: HepG2 Attagene cis-factorial AP-1 reporter mRNA; actives raise or lower the signal
# Outline: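 Endogenous transcription-factor activity in human HepG2 liver cells is read through a cis-promoter reporter transcript, sampled 24 h after dosing. Detection uses RT-PCR with capillary electrophoresis; values come from bidirectional fitting relative to DMSO.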
# [16] = ATG_AP_2_CIS: Attagene CIS-FACTORIAL HepG2 Assay for human Activator Protein 2 (AP-2) (AID 2282932); details: HepG2 AP-2 cis-reporter, Attagene transcription factor profiling; actives raise or lower the signal
# Outline: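 Liver-derived HepG2 line, cis-reporter system measuring endogenous factors; 24 h dosing; reporter mRNA detected by fluorescent RT-PCR and capillary electrophoresis.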
# [17] = ATG_BRE_CIS: Attagene CIS-FACTORIAL HepG2 Assay for human Bone Morphogenetic Protein (BMP) Response Element (BRE) (AID 2282933); details: HepG2 BMP response element reporter, Attagene transcription factor profiling; actives raise or lower the signal
# Outline: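 HepG2 cells transiently transfected with multiplexed cis-element reporter units were dosed with chemical for 24 h. Reporter mRNA was measured by RT-PCR with fluorescent labelling, HpaI digestion and capillary electrophoresis; bidirectional fitting relative to DMSO.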
# [18] = molecular target: Retinoic acid receptor alpha (Homo sapiens) (UniProt P10276); test: ATG_DR5_RAR_CIS: Attagene CIS-FACTORIAL HepG2 Assay for human Retinoic Acid Receptor Alpha (RARE), DR5 submotif (AID 2282934); details: HepG2 Attagene cis-factorial RARE DR5 reporter, mRNA; actives raise or lower the signal
# Chain of Retinoic acid receptor alpha (Homo sapiens) (P10276 whole entry, looked up): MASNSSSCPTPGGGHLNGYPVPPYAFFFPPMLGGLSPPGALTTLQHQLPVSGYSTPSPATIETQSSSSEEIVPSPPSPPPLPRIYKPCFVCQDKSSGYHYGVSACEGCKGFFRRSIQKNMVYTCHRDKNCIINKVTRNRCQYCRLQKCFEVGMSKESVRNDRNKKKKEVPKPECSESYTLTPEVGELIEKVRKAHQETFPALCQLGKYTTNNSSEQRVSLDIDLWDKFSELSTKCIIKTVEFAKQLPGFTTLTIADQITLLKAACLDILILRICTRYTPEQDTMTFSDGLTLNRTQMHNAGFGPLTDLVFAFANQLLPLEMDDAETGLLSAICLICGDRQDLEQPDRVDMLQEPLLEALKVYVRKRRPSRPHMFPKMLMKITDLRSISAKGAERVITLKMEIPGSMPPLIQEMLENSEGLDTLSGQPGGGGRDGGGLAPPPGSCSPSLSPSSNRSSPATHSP
# Outline: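 After 24 h of chemical exposure, transiently transfected HepG2 cells were lysed for total RNA; the DR5-regulated reporter transcript was quantified via RT-PCR and capillary electrophoresis, with activity fitted bidirectionally against DMSO.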
smiles,measurement,setting,value
Oc1cc2ccccc2c2ccccc12,AC50,[1],4.01 µM (active)
same,AC50,[2],58.6 µM (active)
same,AC50,[3],38.2 µM (active)
same,AC50,[4],8.45 µM (active)
same,AC50,[5],8.21 µM (active)
same,AC50,[6],3.28 µM (active)
same,outcome,[7],inactive
same,AC50,[8],121 µM (active)
same,AC50,[9],111 µM (active)
same,outcome,[10],inactive
same,outcome,[11],inactive
same,outcome,[12],inactive
same,outcome,[13],inactive
same,outcome,[14],inactive
same,outcome,[15],inactive
same,outcome,[16],inactive
same,outcome,[17],inactive
same,outcome,[18],inactive
CCCCCCC(=O)O,outcome,[1],inactive
same,outcome,[2],inactive
same,outcome,[3],inactive
same,outcome,[4],inactive
same,outcome,[5],inactive
same,outcome,[6],inactive
same,outcome,[7],inactive
same,outcome,[8],inactive
same,outcome,[9],inactive
same,outcome,[10],inactive
same,outcome,[11],inactive
same,outcome,[12],inactive
same,outcome,[13],inactive
same,outcome,[14],inactive
same,outcome,[15],inactive
same,outcome,[16],inactive
same,outcome,[17],inactive
same,outcome,[18],inactive
OC1CCCCC1,outcome,[1],inactive
same,outcome,[2],inactive
same,outcome,[3],inactive
same,outcome,[4],inactive
same,outcome,[5],inactive
same,outcome,[6],inactive
same,outcome,[7],inactive
same,outcome,[8],inactive
same,outcome,[9],inactive
same,outcome,[10],inactive
same,outcome,[11],inactive
same,outcome,[13],inactive
same,outcome,[14],inactive
same,outcome,[15],inactive
same,outcome,[16],inactive
same,outcome,[17],inactive
same,outcome,[18],inactive
CCCCCCCCCCCCc1ccccc1S(=O)(=O)O,AC50,[1],149 µM (active)
same,AC50,[2],111 µM (active)
same,outcome,[3],inactive
same,AC50,[4],107 µM (active)
same,outcome,[5],inactive
same,AC50,[6],119 µM (active)
same,AC50,[7],112 µM (active)
same,outcome,[8],inactive
same,AC50,[9],106 µM (active)
same,outcome,[10],inactive
same,outcome,[11],inactive
same,outcome,[13],inactive
same,outcome,[14],inactive
same,outcome,[15],inactive
same,outcome,[16],inactive
same,outcome,[17],inactive
same,outcome,[18],inactive
COC(=O)CCCCC(=O)OC,outcome,[1],inactive
same,outcome,[2],inactive
same,outcome,[3],inactive
same,outcome,[4],inactive
same,outcome,[5],inactive
same,outcome,[6],inactive
same,outcome,[7],inactive
same,outcome,[8],inactive
same,outcome,[9],inactive
same,outcome,[10],inactive
same,outcome,[11],inactive
same,outcome,[12],inactive
same,outcome,[13],inactive
same,outcome,[14],inactive
same,outcome,[15],inactive
same,outcome,[16],inactive
same,outcome,[17],inactive
same,outcome,[18],inactive
